In all, about 360,000 compounds went through this assay and about 1,500 (0.42%) were called active. This is one part of a sample in which actives are shown more often than they occur. A number with no mark means an inactive call. Rule as the data show it: active = inhibition above about 13% (passing the limit was not always enough); inactive = the rest.
These molecules were tested against Lon protease (Escherichia coli (strain K12)) (UniProt P0A9M0) (assay: E. coli eLon protease inhibition – biochemical, fluorescence polarization, primary screen (AID 602123;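 also: 0% = enzyme with probe and DMSO and 100% = no enzyme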)). Conditions: purified E. coli Lon protease, at 7.94 µM, stronger effect = higher value.
Chain of Lon protease (Escherichia coli (strain K12)) (P0A9M0 whole entry, looked up): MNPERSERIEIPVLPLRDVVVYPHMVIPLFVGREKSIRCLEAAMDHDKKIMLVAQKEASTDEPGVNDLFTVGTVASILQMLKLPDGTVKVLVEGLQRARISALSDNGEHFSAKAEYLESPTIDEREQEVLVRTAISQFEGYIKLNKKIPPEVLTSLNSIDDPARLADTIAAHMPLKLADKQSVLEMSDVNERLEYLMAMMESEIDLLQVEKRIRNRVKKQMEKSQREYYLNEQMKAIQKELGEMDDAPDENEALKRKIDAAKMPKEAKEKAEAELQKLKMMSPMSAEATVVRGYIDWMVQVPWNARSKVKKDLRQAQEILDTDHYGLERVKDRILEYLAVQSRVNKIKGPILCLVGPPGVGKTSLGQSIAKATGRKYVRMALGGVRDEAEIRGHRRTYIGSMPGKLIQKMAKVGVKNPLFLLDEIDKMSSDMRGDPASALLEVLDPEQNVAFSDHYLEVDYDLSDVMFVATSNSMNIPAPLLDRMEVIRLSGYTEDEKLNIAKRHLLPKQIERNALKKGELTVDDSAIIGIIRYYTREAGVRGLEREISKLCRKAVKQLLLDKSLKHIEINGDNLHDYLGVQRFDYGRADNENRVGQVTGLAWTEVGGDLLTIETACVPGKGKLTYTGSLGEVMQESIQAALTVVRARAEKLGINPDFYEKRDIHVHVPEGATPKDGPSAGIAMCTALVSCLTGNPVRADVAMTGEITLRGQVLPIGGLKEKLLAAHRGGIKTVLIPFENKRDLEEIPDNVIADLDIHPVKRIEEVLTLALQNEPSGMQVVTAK

Row | SMILES | inhibition
1 | COCCN(C(=O)c1ccccc1F)c1c(N)n(Cc2ccccc2)c(=O)[nH]c1=O | 2.64%
2 | C/C(CC(O)(/C=N/O)c1ccccc1)=N\O (configuration not stated) | -3.3%
3 | CC1C(c2ccccc2)=[N+]([O-])C2(CCCC2)N1O (configuration not stated) | -2.56%
4 | CCS(=O)(=O)N1CCCC(C(=O)NCCCN(C)Cc2ccccc2)C1 (configuration not stated) | 0.57%
5 | COc1ccc(/C=C/CN2CCCC(C(=O)c3cc(F)ccc3F)C2)cc1 (configuration not stated) | -0.58%
6 | COc1ccc(-c2cc3nc(NCCOc4ccccc4)ccn3n2)cc1 | 5.17%
7 | COc1cc([C@H](Cc2ccccc2)NC(C)=O)oc(=O)c1 | 17.6% (active)
8 | CCc1cc2c(=O)c(-c3ccon3)c(N)oc2cc1OC | -12.2%
9 | CCCCCCSc1nsc(N)n1 | -2.31%
10 | COC(=O)Nc1ccc(S(=O)(=O)N2CCN(CCN3C(=O)C4C5C=CC(C5)C4C3=O)CC2)cc1 (configuration not stated) | -1.58%
11 | C=CCc1cccc2cc(C(=O)Nc3ccc(NC(C)=O)cc3)c(=O)oc12 | -3.06%
12 | COc1cc(NC(=O)COC(=O)c2cnc(C)cn2)c(C)cc1[N+](=O)[O-] | -4.63%
13 | Cn1cc(CCC(=O)NC2CC2)c2ccccc21 | 0.25%
14 | CCN(CC)Cc1c(C(=O)N/N=C/c2cccc(OCc3ccc(F)cc3)c2)nnn1-c1nonc1N | 5.3%
15 | O=C(C1=C(O)C(=O)N(c2ncccn2)C1c1cccs1)c1ccco1 (configuration not stated) | 44.3% (active)
16 | COC(=O)c1cc(NC(=O)c2cc(C(C)(C)C)nn2Cc2cccc(C)c2)ccc1N1CCOCC1 | 7.4%
17 | Cc1c(/C=N/N2C(=O)C3C4C=CC(C4)C3C2=O)c2ccccc2n1C (configuration not stated) | 0.26%
18 | Cc1ccn(C(CC(=O)c2ccc(Br)cc2)C(=O)O)n1 (configuration not stated) | 5.2%
19 | CSc1ccc(S(=O)(=O)N2CCC(C(=O)NCCc3ccccc3)CC2)cc1 | 11%

Row | SMILES | inhibition
20 | O=C(C1CCCO1)N1CCN(C(=S)NC2CC2)CC1 (configuration not stated) | -2.14%
21 | CCc1cc(=O)oc2cc(C)cc(OCC(=O)N3CCC[C@@H]3C(=O)O)c12 | 3.5%
22 | COC(=O)C[n+]1cccc2ccccc21 | 99.9% (active)
23 | Cc1ccc(SCC(=O)Nc2nncs2)cc1 | 6.67%
24 | Cc1cc(Br)ccc1NC(=O)CCCOc1cc(=O)n(C)c2ccccc12 | -8.57%
25 | CCOC(=O)[C@]12CCCC=C1N(Cc1ccc3c(c1)OCO3)C(=O)[C@H](CC(=O)NCc1cccs1)C2 | 5.92%
26 | O=C(OCCOc1ccccc1Cl)c1cc(S(=O)(=O)N2CCCCC2)ccc1N1CCOCC1 | -5.06%
27 | COc1ccc(N2CCN(C3CCCCC3NS(=O)(=O)c3ccccc3)CC2)cc1 (configuration not stated) | 17.2% (active)
28 | CCOCCCNC(=O)C(NC(=O)c1ccccc1O)c1ccccc1 (configuration not stated) | 10.1%
29 | O=C(CN1CCCSc2ccccc21)N1CCN(S(=O)(=O)c2cccc(F)c2)CC1 | 19.9% (active)
30 | C/C(=N\NC(=O)c1ccc(C)cc1)C1C(=O)c2ccccc2C1=O | 3.32%
31 | Cc1ccc(CCNC(=O)c2ccc3nc4ccccc4c(=O)n3c2)cc1 | 4.65%
32 | Cc1coc2c(O)cc3c(c12)OC1(N2CCCCC2)C(=O)NCCCC31 (configuration not stated) | 29.9% (active)
33 | CCn1c(CSc2nncn2-c2ccc(OC)cc2)nc2cc(S(=O)(=O)N(C)C)ccc21 | 3.36%
34 | CCCc1cc(=O)[nH]c(SCC(=O)Nc2ccc(S(=O)(=O)N3CCCC3)cc2)n1 | -14.4%
35 | CC1CC(C)CN(C(=O)COC(=O)c2ccc3ncsc3c2)C1 (configuration not stated) | 0.01%
36 | O=C1c2ccccc2C(=O)c2c1cccc2N1CCN(Cc2ccccc2)CC1 | 5.59%
37 | CS(=O)(=O)N(C(=O)NC(=O)NC1CCS(=O)(=O)C1)C1CCCCC1 (configuration not stated) | -6.98%
38 | O=C1C(Sc2cccc(F)c2)=C[C@@]2(O)CC[C@@H](O)[C@]1(Sc1cccc(F)c1)[C@H]2O | -1.25%

Row | SMILES | inhibition
39 | O=C(COC(=O)c1ccccc1C(=O)N1CCN(c2ccccc2)CC1)NCc1ccccc1 | 23% (active)
40 | CCn1c(CC(=O)Nc2ccc(C)cc2)nnc1SCC(=O)Nc1nc(C)cs1 | 0.33%
41 | CC1=NN(C(=O)CCCc2ccccc2)C(O)(C(F)(F)F)C1 (configuration not stated) | -1.58%
42 | CCn1c(CNC(=O)c2cc(OC)c(OC)c(OC)c2)cc2cc(C)ccc21 | -10.1%
43 | COc1cc2cc(CN(CCN3CCCC3)C(=O)Nc3ccccc3Cl)c(=O)[nH]c2cc1OC | -12.8%
44 | CCOc1ccc(CCN2C(=S)N([C@@H](CC(C)C)CN3CCC[C@@H]3CN3C(=S)NC[C@@H]3Cc3ccc(O)cc3)C[C@@H]2Cc2ccc(O)cc2)cc1 | 1.84%
45 | CCCCOCCCNC(=O)C[C@@H]1C[C@@]2(C(=O)OC)CCCCC=C2N(CCC2=CCCCC2)C1=O | 14.4% (active)
46 | COC(=O)CNS(=O)(=O)c1ccc(Cc2ccc(S(=O)(=O)NCC(=O)OC)cc2)cc1 | 5.06%
47 | CCC(C)(C)NC(=O)C(c1cccn1C)N(Cc1ccc(C)cc1)C(=O)Cn1nnc2ccccc21 (configuration not stated) | 0.29%
48 | Cc1cccc(C)c1N1CCN(S(=O)(=O)N2CCOCC2)CC1 | 21.5% (active)
49 | COc1cccc(NC(=O)C2CCCN(c3ncnc4c3nc3n4CCCCC3)C2)c1 (configuration not stated) | -9.74%
50 | O=C(C1=C(O)C(=O)N(Cc2ccccc2)C1c1cccnc1)c1ccco1 (configuration not stated) | -4.41%
51 | Cc1ccc(NC(=O)Cc2nnc(SCC(=O)Nc3nncs3)n2C)cc1 | 45.4% (active)
52 | COc1ccc(CNCCCO)cc1OC | 8.73%
53 | CCN1CCN(C(=O)CN(C)S(=O)(=O)c2ccc3ccccc3c2)CC1 | -4.47%
54 | C[C@@H]1CN([C@H](C)CO)C(=O)CCCn2nncc2CO[C@@H]1CN(C)C(=O)OCc1ccccc1 | -12.2%
55 | Cc1ccc(N=C2SCCCN2C(=O)c2cccc(N3C(=O)CCC3=O)c2)cc1Cl | 1.67%
56 | Cc1cc2c(cc1C)[n+](C)cn2CC(O)COCC1CC=CCC1 (configuration not stated) | 4.81%
57 | COc1ccc2[nH]c(C)c(CCN(Cc3cccs3)C(=S)Nc3ccccc3OC)c2c1 | 18.1% (active)

Source: PubChem BioAssay AID602123 (The Scripps Research Institute Molecular Screening Center, 2011)
